Screening data (PubChem)
MARV entry inh = qHTS for inhibitors of binding or entry into cells for Marburg Virus; Marburg virus pseudotyped entry inhibition, cell reporter; Potency, µM (top dose mostly 37.8 µM), usual class: inhibitors; actives 1.8% (n = 300,000); AID 540276, 2011; calls by dose curve; tested in HEK293 cells
Lassa entry inh = qHTS for Inhibitors of binding or entry into cells for Lassa Virus; Lassa virus pseudotype entry inhibition, cell reporter; Potency, µM (titrated, usually from 37.9 µM), usual class: inhibitors; actives 1.2% (n = 300,000); calls by dose curve; tested in HEK293 cells; note: nearly all actives have a fitted effect of over 50% in size
CHX counter = Cycloheximide Counterscreen for Small Molecule Inhibitors of Shiga Toxin; cell reporter, cycloheximide protein synthesis inhibition counterscreen; AID 2314, 2010; max response, %; actives 12% (n = 300,000); in the data active = max response mostly above about 13%, no sharp cut-off; inactive = mostly below about 14%; note: read at 38.3 µM for the half of the compounds with a filed dose
Shiga toxin inh = A qHTS for Small Molecule Inhibitors of Shiga Toxin | Vero cells, Shiga toxin protein synthesis inhibition reporter | inhibition, % at 38.7 µM | actives 9.2% (n = 290,000) | AID 2315, 2010; in the data active = inhibition mostly above about 28%, no sharp cut-off; inactive = mostly below about 43%
Of the large screens only hits and unclear results are named; the others gave an inactive call; ! = not active in a repeat. This is a sample that favours compounds with a hit; in the whole collection about 12% have one here.

O=C(N/N=C\C=C\c1ccco1)c1cc(-c2ccc3ccccc3c2)n[nH]1	CHX counter 23.8, Shiga toxin inh active (no result: Lassa entry inh)
CCCCc1ccc(-c2ccc(C)cc2O)nc1	MARV entry inh inconclusive, Lassa entry inh 10.3µM, CHX counter 24.8, Shiga toxin inh 58.3
Cn1c(SCc2nc3ccccc3[nH]2)nnc1-c1cccs1	none
CC(=O)O[C@@H]1[C@@H](O)CN[C@@H]1Cc1ccccc1	none (no result: MARV entry inh, Lassa entry inh)
CCc1ccc(NC(=O)N2CCC(c3ccccc3)C2)cc1 (stereo not drawn)	MARV entry inh inconclusive, Lassa entry inh inconclusive, CHX counter 39, Shiga toxin inh 108
CS(=O)(=O)CCC(C(=O)OCc1ccc(Cl)cc1)N1C(=O)c2ccccc2C1=O (stereo not drawn)	MARV entry inh inconclusive
COC(=O)Cc1ccc(NC(=S)N2CCCC(CO)C2)cc1 (stereo not drawn)	MARV entry inh inconclusive, Lassa entry inh inconclusive
COC(=O)c1cc(NS(=O)(=O)c2ccc3c(c2)OCCO3)ccc1Cl	none (no result: CHX counter, Shiga toxin inh)
O=C(NCC1CCCO1)c1nn2cccnc2c1Cl (stereo not drawn)	MARV entry inh inconclusive, CHX counter 24.0, Shiga toxin inh 28.5
CCC(CC)C(=O)Nc1cccc(/C(C)=N/NC(=O)c2ccccc2Cl)c1	CHX counter 16
O=C(N/N=C/c1ccccc1Cl)c1ccc(F)cc1	CHX counter 56, Shiga toxin inh 72
COc1ccc(NC(C)=[N+](C)CCNS(=O)(=O)c2ccc(Cl)cc2)cc1	none (no result: MARV entry inh, Lassa entry inh)
S=C(NCc1ccccn1)Nc1ccccc1	MARV entry inh inconclusive
S=C(NCc1ccco1)Nc1ccc(Cl)c(Cl)c1	MARV entry inh inconclusive, CHX counter 31.1
Cn1c(=O)c2c(ncn2CC(=O)OCC(=O)c2ccc(F)c(F)c2)n(C)c1=O	none
O=C(/C=C/c1ccc2c(c1)OCO2)NCC1CCCO1 (stereo not drawn)	Lassa entry inh inconclusive, CHX counter 37, Shiga toxin inh 63
Fc1ccc(Nc2nc(NCc3ccco3)c3ccccc3n2)cc1	CHX counter 30, Shiga toxin inh 67 (no result: MARV entry inh, Lassa entry inh)
Cc1ccc(OCCSCc2nc3ccccc3[nH]2)cc1	none
O=C(CSc1ccccn1)N/N=C/c1c[nH]c2ccccc12	CHX counter 14 (no result: MARV entry inh, Lassa entry inh)
O=C(Cc1ccccc1[N+](=O)[O-])NCCSCc1c(F)cccc1Cl	CHX counter 40
COc1cccc(-c2cc(C(=O)NCc3cccs3)no2)c1	MARV entry inh inconclusive, CHX counter 61, Shiga toxin inh 104
c1cnc2c(c1)ccc1cccnc12	MARV entry inh 5.8µM, Lassa entry inh 3.7µM, CHX counter active!
O=C(Nc1cc(S(=O)(=O)N2CCOCC2)ccc1Cl)c1cc2ccccc2o1	none (no result: CHX counter, Shiga toxin inh)
COc1cc2c(O)c3c(c(-c4ccc5c(c4)OCO5)c2cc1OC)C(=O)OC3	MARV entry inh 2.3µM, Lassa entry inh 3.7µM
O=C(OCc1nnc(-c2ccccc2)o1)c1cc([N+](=O)[O-])ccc1Cl	none (no result: Lassa entry inh)
O=C(Nc1ccccn1)C(=O)N1CCCCC1	Shiga toxin inh 47
O=C(Nc1cccc(Cl)c1)c1cc(-c2ccco2)on1	CHX counter 31.4, Shiga toxin inh 56.0
Cc1ncoc1C(=O)Nc1ccccc1C(N)=O	none
Cc1cc(C)c2cc3c(N)c(C(=O)N4CCOCC4)sc3nc2c1	none
O=C(CC1Sc2ccccc2NC1=O)Nc1cccnc1 (stereo not drawn)	Lassa entry inh inconclusive
O=C(Nc1cccc2ccccc12)c1ccccc1	MARV entry inh inconclusive, CHX counter 42, Shiga toxin inh 96
O=C(CSc1nc2ccccc2s1)NCc1ccc2c(c1)OCO2	none
COc1ccc(NC(=O)Nc2nnc(C(C)C)s2)cc1	MARV entry inh inconclusive, Lassa entry inh inconclusive, CHX counter 42, Shiga toxin inh 62
CCOc1ccc2oc(C(=O)NCC(C)(C)CN(C)C)c(C)c2c1	none (no result: MARV entry inh, Lassa entry inh)
Cc1ccc(S(=O)(=O)NC(CC(C)C)C(=O)NCc2ccco2)cc1 (stereo not drawn)	none
COc1ccc(C2=NOC(C(=O)N3CCOCC3)C2)cc1OC (stereo not drawn)	MARV entry inh inconclusive, CHX counter 17.7, Shiga toxin inh 49.5
Cc1cc(OCc2cc(C(=O)N(C)CCc3cnn(C)c3)no2)cc(C)c1Cl	CHX counter 39, Shiga toxin inh 70
CCOC(=O)N1CCN(C(=O)c2ccc(NC(=O)c3ccc(C)cc3)cc2)CC1	Lassa entry inh inconclusive, CHX counter 31
Cc1onc(-c2ccccc2)c1C(=O)N/N=C/c1c(F)cccc1Cl	none
Cc1[nH]c2ccccc2c1C(=O)C(=O)N1CCN(C(=O)c2ccco2)CC1	none
Cc1ccc(OCCC(=O)N(CCC(C)C)c2c(N)n(Cc3ccccc3)c(=O)[nH]c2=O)cc1	Lassa entry inh inconclusive (no result: CHX counter, Shiga toxin inh)
Cc1ccc(NC(=O)CSc2nc(=O)n(CCN3CCOCC3)c3c2CCC3)c(C)c1	none (no result: MARV entry inh, CHX counter, Shiga toxin inh)
CCOC(=O)c1cnn(-c2ccccc2)c1N	CHX counter 31
CCn1ncc(C(=O)Nc2cccc(Cl)c2)c1C	Lassa entry inh inconclusive, CHX counter 67, Shiga toxin inh 30
CCOc1ccc(CC(=O)NCCc2csc(-c3ccc(C(F)(F)F)cc3)n2)cc1	none (no result: MARV entry inh, CHX counter, Shiga toxin inh)
CCCNC(=O)/C=C/c1ccc(S(=O)(=O)Nc2ccccc2OC)cc1	MARV entry inh inconclusive, Lassa entry inh 5µM
CS(=O)(=O)N(CCc1ccccc1)CC(=O)N1CCN(Cc2ccc3c(c2)OCO3)CC1	Lassa entry inh inconclusive
COc1ccc(CNC(=S)NC2CCCCC2)cc1	none
COc1cccc(NC(=O)CCC(=O)Nc2cccc(OC)c2)c1	none
CC(C)CCn1cnc2c(oc3nc4c(cc32)CCCC4)c1=O	CHX counter 24 (no result: MARV entry inh, Lassa entry inh)
CCOc1ccccc1C=Nc1ccccc1C(=O)Nc1ccccc1	CHX counter 16, Shiga toxin inh 68
Cc1nnc(SCc2nc3ccccc3s2)n1-c1ccccc1	CHX counter 30, Shiga toxin inh 87
Cc1ccc(-n2nc3ccc(NC(=O)c4ccco4)cc3n2)cc1	CHX counter 38, Shiga toxin inh 51
Cn1c(SCc2ccccc2)nnc1-c1cnccn1	MARV entry inh inconclusive, CHX counter 37, Shiga toxin inh 97
COc1cccc2sc3ccc(C#CC4(O)CCCCC4)cc3c(=O)c12	CHX counter 39, Shiga toxin inh 43 (no result: MARV entry inh, Lassa entry inh)
CCNCCC(CCC(C)C)c1ccc2c(c1)OCO2 (stereo not drawn)	MARV entry inh 8.9µM
COc1ccc(C(=O)CC(=O)c2ccccc2)cc1	Lassa entry inh inconclusive (no result: CHX counter, Shiga toxin inh)
CCOC(=O)c1cc(OC(=O)c2cccc(F)c2)n(-c2ccccc2)n1	MARV entry inh inconclusive (no result: CHX counter, Shiga toxin inh)
